Calls of active or inactive are those of the source. The calls were made as follows: active = hit-call score of the fitted dose curve at least 0.9, where 1 is the maximum; inactive = score below 0.9.
Experiments:
Details in all cases: mRNA level, 48 h; actives raise or lower the signal
[1] = read-out: ABC Transporter (ABCB11), ABCB11 (gene 8647); test: LTEA_HepaRG_ABCB11: Life Technologies and Expression Analysis (LTEA) Assay for ABC Transporter (ABCB11) using HepaRG (AID 2283463)
How it was run: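 HepaRG, 48 h exposure, 8-pt half-log CRC top 100 uM, 0.5% DMSO vehicle, duplicates. Readout: TaqMan qRT-PCR of ABCB11 mRNA, housekeeping-normalized (ACTB/GAPDH/POLR2A). Bidirectional fit vs DMSO baseline.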

[2] = read-out: ABC Transporter (ABCC2), ABCC2 (gene 1244); test: LTEA_HepaRG_ABCC2: Life Technologies and Expression Analysis (LTEA) Assay for ABC Transporter (ABCC2) using HepaRG (AID 2283464)
How it was run: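 Endpoint is ABCC2 transcript level from qRT-PCR, normalized to three housekeeping genes and fitted bidirectionally relative to DMSO. Human HepaRG cells received test chemical for 48 h at up to 100 uM (8 points, half-log steps, 0.5% DMSO), duplicate wells.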

[3] = read-out: Broad substrate specificity ATP-binding cassette transporter ABCG2 (Homo sapiens) (UniProt Q9UNQ0); test: LTEA_HepaRG_ABCG2: Life Technologies and Expression Analysis (LTEA) Assay for ABC Transporter (ABCG2) using HepaRG (AID 2283465)
How it was run: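 HepaRG, 48 h exposure, 8-pt half-log series from 100 uM, 0.5% DMSO vehicle, duplicates. Readout: ABCG2 transcript by qRT-PCR (Fluidigm array), housekeeping-normalized; bidirectional curve fit relative to DMSO baseline.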

[4] = read-out: ATP-citrate lyase (ACLY), ACLY (gene 47); test: LTEA_HepaRG_ACLY: Life Technologies and Expression Analysis (LTEA) Assay for ATP-citrate lyase (ACLY) using HepaRG (AID 2283466)
How it was run: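 qRT-PCR readout of ACLY transcript after 48 h chemical treatment of HepaRG cells; expression normalized to three housekeeping genes. Eight-point half-log series, highest 100 uM, 0.5% DMSO vehicle. Gain or loss fitted against DMSO baseline.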

[5] = read-out: Peroxisomal acyl-coenzyme A oxidase 1 (ACOX1) gene, ACOX1 (gene 51); test: LTEA_HepaRG_ACOX1: Life Technologies and Expression Analysis (LTEA) Assay for Peroxisomal acyl-coenzyme A oxidase 1 (ACOX1) gene using HepaRG (AID 2283467)
How it was run: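 HepaRG, 48 h chemical exposure, 8-pt half-log series from 100 uM top, 0.5% DMSO vehicle, duplicates. Readout: ACOX1 mRNA by Fluidigm qRT-PCR, housekeeping-normalized; bidirectional fit vs DMSO baseline.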

[6] = read-out: Alkaline Phosphatase, Placental (ALPP) gene, ALPP (gene 250); test: LTEA_HepaRG_ALPP: Life Technologies and Expression Analysis (LTEA) Assay for Alkaline Phosphatase, Placental (ALPP) gene using HepaRG (AID 2283468);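 as to AC50: differentiated human HepaRG liver cells in serum-free induction medium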
How it was run: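 ALPP transcript level, measured by qRT-PCR and normalized to three housekeeping genes (ACTB, GAPDH, POLR2A), after 48 h dosing of differentiated HepaRG in serum-free induction medium. Top concentration 100 uM with half-log dilutions (8 points, 0.5% DMSO, duplicates); bidirectional fitting relative to DMSO.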

[7] = read-out: Bcl-2 (BAD) gene, BAD (gene 572); test: LTEA_HepaRG_BAD: Life Technologies and Expression Analysis (LTEA) Assay for Bcl-2 (BAD) gene using HepaRG (AID 2283469)
How it was run: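 HepaRG, 48 h exposure, 8-pt half-log curve from 100 uM in 0.5% DMSO, duplicates. Readout: TaqMan qRT-PCR for BAD mRNA, housekeeping-normalised (ACTB/GAPDH/POLR2A); gain or loss fitted against DMSO baseline.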

[8] = read-out: Bcl-2 (BAX) gene, BAX (gene 581); test: LTEA_HepaRG_BAX: Life Technologies and Expression Analysis (LTEA) Assay for Bcl-2 (BAX) gene using HepaRG (AID 2283470)
How it was run: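 Human HepaRG cells treated in duplicate for 48 h across eight concentrations (max 100 uM, 0.5% DMSO); BAX expression measured by qRT-PCR.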

[9] = read-out: adenosine kinase (ADK) gene, ADK (gene 132); test: LTEA_HepaRG_ADK: Life Technologies and Expression Analysis (LTEA) Assay for adenosine kinase (ADK) gene using HepaRG (AID 2283471)
How it was run: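 Differentiated HepaRG cells dosed 48 h in serum-free induction medium, 0.5% DMSO vehicle, eight half-log concentrations from 100 uM, in duplicate. ADK mRNA by TaqMan qRT-PCR normalised to ACTB, GAPDH, POLR2A; bidirectional fit versus DMSO.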

[10] = read-out: Alpha-fetoprotein (AFP) gene, AFP (gene 174); test: LTEA_HepaRG_AFP: Life Technologies and Expression Analysis (LTEA) Assay for Alpha-fetoprotein (AFP) gene using HepaRG (AID 2283472)
How it was run: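 Measures AFP mRNA change in HepaRG after 48 h chemical exposure (8 half-log concentrations, highest 100 uM, 0.5% DMSO). Fold change relative to DMSO, fitted in both directions.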

BCL2L11 (gene 10018) = test: LTEA_HepaRG_BCL2L11: Life Technologies and Expression Analysis (LTEA) Assay for Bcl-2 (BCL2L11) gene using HepaRG (AID 2283473)
How it was run: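 BCL2L11 transcript levels are measured by Fluidigm qRT-PCR, normalized to three housekeeping genes. HepaRG cultures were plated 48 h, then treated 48 h with test chemical (top 100 uM, half-log, 0.5% DMSO vehicle); curves were fitted bidirectionally against DMSO.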

[11] = read-out: Apolipoprotein A-V (APOA5) gene, APOA5 (gene 116519); test: LTEA_HepaRG_APOA5: Life Technologies and Expression Analysis (LTEA) Assay for Apolipoprotein A-V (APOA5) gene using HepaRG (AID 2283474)
How it was run: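 APOA5 transcript levels were quantified by qRT-PCR, normalized to three housekeeping genes, after 48 h chemical treatment of HepaRG cells (8 points, 100 uM maximum, half-log steps, 0.5% DMSO). Curves fitted in both directions against vehicle.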

[12] = read-out: Bcl-2 (BID) gene, BID (gene 637); test: LTEA_HepaRG_BID: Life Technologies and Expression Analysis (LTEA) Assay for Bcl-2 (BID) gene using HepaRG (AID 2283476)
How it was run: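 Assay used HepaRG hepatic cells treated 48 h in serum-free medium with half-log dilutions from 100 uM. Endpoint: BID mRNA, qRT-PCR, normalized to ACTB/GAPDH/POLR2A.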

Caspase-3 (Homo sapiens) = Caspase-3 (Homo sapiens) (UniProt P42574); test: LTEA_HepaRG_CASP3: Life Technologies and Expression Analysis (LTEA) Assay for cysteine-aspartic acid protease (CASP3) using HepaRG (AID 2283477)
How it was run: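 Expression of CASP3 was quantified by TaqMan qRT-PCR against three housekeeping genes (ACTB, GAPDH, POLR2A), bidirectionally versus 0.5% DMSO. HepaRG cultures received compounds in duplicate, top 100 uM with half-log steps, for 48 h in serum-free induction medium.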

[13] = read-out: Cytochrome P450 (CYP1A2), CYP1A2 (gene 1544); test: LTEA_HepaRG_CYP1A2: Life Technologies and Expression Analysis (LTEA) Assay for Cytochrome P450 (CYP1A2) using HepaRG (AID 2283479)
How it was run: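 CYP1A2 transcript measured by TaqMan qRT-PCR against three housekeeping genes after 48-hour chemical exposure of HepaRG cells. Eight-point half-log series topping at 100 uM in 0.5% DMSO, duplicates; gain or loss fitted relative to vehicle.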

[14] = read-out: cysteine-aspartic acid protease (CASP8), CASP8 (gene 841); test: LTEA_HepaRG_CASP8: Life Technologies and Expression Analysis (LTEA) Assay for cysteine-aspartic acid protease (CASP8) using HepaRG (AID 2283480)
How it was run: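 qRT-PCR readout of CASP8 mRNA, normalized to three housekeeping genes, after 48 h chemical exposure of HepaRG cells; 8-point half-log series, top 100 uM, 0.5% DMSO vehicle. Bidirectional curve fitting against DMSO baseline.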

[15] = read-out: Cytochrome P450 (CYP2B6), CYP2B6 (gene 1555); test: LTEA_HepaRG_CYP2B6: Life Technologies and Expression Analysis (LTEA) Assay for Cytochrome P450 (CYP2B6) using HepaRG (AID 2283481)
How it was run: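 CYP2B6 transcript level quantified by qRT-PCR against three housekeeping genes, fitted bidirectionally relative to DMSO. HepaRG cultures received chemicals for 48 h, 8-point half-log series from 100 uM in 0.5% DMSO, duplicate wells, serum-free induction medium.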

[16] = read-out: Cytochrome P450 2C19 (Homo sapiens) (UniProt P33261); test: LTEA_HepaRG_CYP2C19: Life Technologies and Expression Analysis (LTEA) Assay for CYP2C19 using HepaRG (AID 2283482)
How it was run: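 CYP2C19 transcript levels by qRT-PCR, normalized to three housekeeping genes, in HepaRG cells after 48 h chemical exposure. Eight-point half-log series topping at 100 uM, 0.5% DMSO vehicle. Increases and decreases both fitted against DMSO.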

CYP2C8 (gene 1558) = test: LTEA_HepaRG_CYP2C8: Life Technologies and Expression Analysis (LTEA) Assay for CYP2C8 using HepaRG (AID 2283483)
How it was run: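 HepaRG (human liver line), 48 h chemical exposure, 8-pt half-log series from 100 uM, 0.5% DMSO vehicle. Readout: CYP2C8 transcript by qRT-PCR, housekeeping-normalized. Bidirectional fit vs DMSO baseline.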

CYP2C9 (gene 1559) = test: LTEA_HepaRG_CYP2C9: Life Technologies and Expression Analysis (LTEA) Assay for CYP2C9 using HepaRG (AID 2283484)
How it was run: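 HepaRG, 48 h dosing, 8-pt half-log series, top 100 uM, 0.5% DMSO vehicle. Read-out: CYP2C9 transcript by TaqMan qRT-PCR, housekeeping-normalized (ACTB/GAPDH/POLR2A). Gain or loss fitted vs DMSO baseline.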

Measured: AC50

Chain of Cytochrome P450 2C19 (Homo sapiens) (P33261 whole entry, looked up): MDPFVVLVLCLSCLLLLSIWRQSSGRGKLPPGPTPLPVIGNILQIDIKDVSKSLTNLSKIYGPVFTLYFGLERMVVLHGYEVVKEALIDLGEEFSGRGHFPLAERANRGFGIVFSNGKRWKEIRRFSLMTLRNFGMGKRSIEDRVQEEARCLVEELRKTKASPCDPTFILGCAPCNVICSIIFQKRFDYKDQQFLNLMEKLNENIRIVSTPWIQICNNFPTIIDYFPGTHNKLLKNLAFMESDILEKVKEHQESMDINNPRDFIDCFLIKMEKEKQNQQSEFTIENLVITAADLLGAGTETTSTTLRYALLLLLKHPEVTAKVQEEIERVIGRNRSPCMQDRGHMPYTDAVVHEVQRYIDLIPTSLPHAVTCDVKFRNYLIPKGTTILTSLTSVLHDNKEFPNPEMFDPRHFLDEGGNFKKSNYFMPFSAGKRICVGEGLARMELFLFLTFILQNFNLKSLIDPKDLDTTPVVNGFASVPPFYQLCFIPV
Chain of Broad substrate specificity ATP-binding cassette transporter ABCG2 (Homo sapiens) (Q9UNQ0 whole entry, looked up): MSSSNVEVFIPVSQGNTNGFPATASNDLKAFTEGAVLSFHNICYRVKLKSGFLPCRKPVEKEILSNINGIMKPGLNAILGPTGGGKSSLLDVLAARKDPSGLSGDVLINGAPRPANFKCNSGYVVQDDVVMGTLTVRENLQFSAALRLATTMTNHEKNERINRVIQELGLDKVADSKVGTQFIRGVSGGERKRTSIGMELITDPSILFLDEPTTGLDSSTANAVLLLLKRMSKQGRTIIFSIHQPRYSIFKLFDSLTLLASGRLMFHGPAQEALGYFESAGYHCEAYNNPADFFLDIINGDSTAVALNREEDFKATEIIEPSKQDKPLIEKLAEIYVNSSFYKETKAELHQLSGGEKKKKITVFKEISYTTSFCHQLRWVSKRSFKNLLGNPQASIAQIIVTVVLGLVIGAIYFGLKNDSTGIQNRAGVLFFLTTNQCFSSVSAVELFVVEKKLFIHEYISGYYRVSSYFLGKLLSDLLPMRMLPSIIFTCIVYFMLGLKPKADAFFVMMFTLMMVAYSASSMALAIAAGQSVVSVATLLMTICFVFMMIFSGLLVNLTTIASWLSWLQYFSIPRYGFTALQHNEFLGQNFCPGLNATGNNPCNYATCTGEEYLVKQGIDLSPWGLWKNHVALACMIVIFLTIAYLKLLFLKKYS
Chain of Caspase-3 (Homo sapiens) (P42574 whole entry, looked up): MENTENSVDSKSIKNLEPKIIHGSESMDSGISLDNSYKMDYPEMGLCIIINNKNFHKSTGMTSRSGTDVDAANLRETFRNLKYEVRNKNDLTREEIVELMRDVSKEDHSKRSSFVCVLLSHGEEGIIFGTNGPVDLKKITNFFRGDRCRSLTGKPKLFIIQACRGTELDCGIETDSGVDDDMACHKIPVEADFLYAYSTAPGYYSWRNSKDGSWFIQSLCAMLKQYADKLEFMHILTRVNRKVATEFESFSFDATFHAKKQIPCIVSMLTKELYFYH

C=C(C)C(=O)[O][Sn]([CH2]CCC)([CH2]CCC)[CH2]CCC
inactive: [4] | [5] | [7] | [9] | [14] | CYP2C9 (gene 1559)
active: [1] 2.02 µM | [2] 3.35 µM | [3] 0.917 µM | [6] 1.58 µM | [8] 92.1 µM | [10] 2.17 µM | BCL2L11 (gene 10018) 88.3 µM | [11] 2.92 µM | [12] 1.58 µM | Caspase-3 (Homo sapiens) 5 µM | [13] 0.471 µM | [15] 2.33 µM | [16] 2.64 µM | CYP2C8 (gene 1558) 2.38 µM

O=C(O)C(Cl)(Cl)Cl
inactive: [1] | [2] | [3] | [4] | [5] | [6] | [7] | [8] | [9] | [10] | BCL2L11 (gene 10018) | [11] | [12] | Caspase-3 (Homo sapiens) | [13] | [14] | [15] | [16] | CYP2C8 (gene 1558) | CYP2C9 (gene 1559)

CCCCCCCCc1ccc(O)cc1
inactive: [1] | [2] | [3] | [4] | [5] | [6] | [7] | [8] | [9] | [10] | BCL2L11 (gene 10018) | [11] | [12] | Caspase-3 (Homo sapiens) | [13] | [14] | [15] | [16] | CYP2C8 (gene 1558) | CYP2C9 (gene 1559)

CC12CC1(C)C(=O)N(c1cc(Cl)cc(Cl)c1)C2=O (centres undefined)
active: [1] 6.92 µM | [5] 13.1 µM | [10] 25.8 µM | [13] 3.26 µM | [15] 4.53 µM | [16] 8.3 µM
inactive: [2] | [3] | [4] | [6] | [7] | [8] | [9] | BCL2L11 (gene 10018) | [11] | [12] | [14] | CYP2C8 (gene 1558) | CYP2C9 (gene 1559)

Source: PubChem BioAssay (EPA / NIEHS)
